Laboratory results from PubChem BioAssay AID504832 (National Center for Advancing Translational Sciences (NCATS), 2011).
The whole screen tested about 310,000 compounds, of which about 18,000 (5.8%) were called active. A call without a number means that no potency is given here. Not shown: some 22% with an inconclusive outcome. This is one part of a sample in which actives are shown more often than they occur. The call rests on the fitted dose curve; in most records, active means well fitted inhibition curve with a large enough effect; inconclusive means small, poorly fitted or top-dose-only effect, or another doubt; inactive means no such curve, though single readings can be large or run the other way.

Assay: Primary qHTS for delayed death inhibitors of the malarial parasite plastid, 48 hour incubation
Details: P. falciparum luciferase growth in erythrocytes; series mostly up to 28.7 µM
From the text: The goal of this screen is to discover new antimalarial compounds that act by inhibiting the development of the apicoplast in the malarial parasite Plasmodium falciparum. The biochemical processes that make this organelle essential for erythrocytic stage parasites are not well understood. However, antibiotics such as azithromycin and tetracycline, which target the apicoplast translational machinery, have a potent antimalarial effect.
We have developed a cell-based assay that measures parasite growth based on the expression of an integrated copy of a firefly luciferase reporter. To detect small molecules that cause this "delayed death" phenotype, erythrocytes infected with the luciferase-expressing parasites were incubated with compounds for either one or two generations, corresponding to 48 and 96 hours, respectively. Compounds that inhibit parasite growth in the second generation, but not the first, should be enriched in antimalarials that target the apicoplast. Growth inhibition is detected by a decrease in luciferase activity.
Assay Provider: David Fidock and Eric Ekland, Columbia University
Keywords: NIH Roadmap, MLPCN, MLI, MLSMR, qHTS, NCGC, qHTS, malaria, luciferase, viability
Four microliters of culture medium (RPMI 1640 with 0.5% w/v Albumax (GIBCO), 24 mM sodium bicarbonate and 10 ug/mL gentamycin) were dispensed by a Multi-drop Combi into white solid 1536-well plates (Grenier) and 23 nL compound was added by a pin tool. Four microliters of infected erythrocytes (2% hematocrit, 0.1% parasitemia final concentration) in culture medium were dispensed and the plates incubated for 48 hours at 37 C in 5% CO2. Two microliters of luciferase detection reagent was added and luminescence was detected by a ViewLux (PerkinElmer) reader.
Potency means the concentration at half of the fitted maximal effect.

SMILES | Potency
COc1ccccc1/C=N/N1CCN(Cc2ccccc2Cl)CC1 | inactive
O=C(c1[nH]ncc1-c1ccc(Cl)cc1)C1CO1 (stereo unspecified) | 7.38 µM (active)
Cc1ccc2nc(N(CCN(C)C)C(=O)C3=COCCO3)sc2c1 | inactive
CC(CCc1ccc(O)cc1)NCc1ccc(Cl)cc1Cl (stereo unspecified) | inactive
COc1cccc(N(C(=O)c2snc(C(N)=O)c2N)C(C(=O)NCC2CCCO2)c2c[nH]c3ccccc23)c1 (stereo unspecified) | 9.28 µM (active)
CCOC(=O)C1=C(C)NC(=O)NC1c1ccccc1 (stereo unspecified) | inactive
Cc1cccn2c(=O)c3cc(C(=O)NCCN4CCOCC4)c(=N)n(Cc4cccnc4)c3nc12 | inactive
CCCCNC(=O)N1CCCC(N(C)CCc2ccc(OC)c(OC)c2)C1 (stereo unspecified) | inactive
CCc1ccccc1NC(=O)CCOc1ccccc1 | inactive
CC(C)CCNC(=O)c1ccc2c(Cl)c3c(nc2c1)CCC3 | inactive
NC(=O)CSC1=Nc2ccccc2C2=NC(CCC(=O)NCc3ccc(F)cc3)C(=O)N12 (stereo unspecified) | inactive
O=C(O)Cc1ccc(-c2ccccc2)cc1 | inactive
O=C(OCC(=O)N1CCCC1)c1ccc(Cl)nc1 | inactive
Cn1cc(C(=O)NCc2ccccc2F)cn1 | inactive
O=C1c2ccccc2S(=O)(=O)N1CC(O)Cn1c2ccccc2c2ccccc21 (stereo unspecified) | inactive
COc1ccccc1-n1ccnc(SCC(=O)NC2CCCCC2)c1=O | inactive
O=C(O)COCC(=O)NCc1csc2ccc(Cl)cc12 | inactive
COCCNc1ccc(-c2n[nH]c(=O)c3ccccc23)cc1[N+](=O)[O-] | 4.65 µM (active)
Cn1c(CCN2CCCCCC2)nc2cc(NC(=O)Nc3ccccc3)ccc21 | 3.29 µM (active)
O=C(NCCc1ccc(F)cc1)c1n[nH]c2ccccc12 | inactive
COc1ccc(-c2c3c(=O)n(C)c(=O)n(C)c3cn2NC(C)=O)cc1 | inactive
COc1cccc(CN(C)CC(=O)Nc2sc3c(c2C#N)CCC3)c1 | inactive
COc1ccc2c(C)c(CCC(=O)NC3CC3)c(=O)oc2c1C | inactive
O=C(c1ccc(Cl)s1)N(Cc1nnc(-c2ccccc2Cl)o1)C1CC1 | inactive
CN(C)CC(O)COc1ccc(C(C)(C)c2ccc(OCC(O)CN(C)C)cc2)cc1 (stereo unspecified) | 5.86 µM (active)
Cc1ccc(Nc2ncnc3c2cnn3C)c(C)c1 | inactive

SMILES | Potency
CC(=O)Nc1ccc(C(=O)N(C2=NC(C)CS2)c2ccc(Cl)cc2)cc1 (stereo unspecified) | inactive
Cc1coc2c(O)cc3c(c12)OC1(N2CCCCC2)C(=O)NCCCC31 (stereo unspecified) | 11.7 µM (active)
COc1cccc(OCc2cc(C(=O)N3CCN(C(=O)c4ccco4)CC3)no2)c1 | inactive
COc1ccc(C(=O)NC(C)Cn2nc(C)cc2C)cc1OC1CCN(C(C)=O)CC1 (stereo unspecified) | inactive
CCc1ccccc1NC(=O)NCCN1CCCCC1 | inactive
OC(CNCc1ccc2c(c1)OCO2)COc1ccccc1 (stereo unspecified) | 3.29 µM (active)
COc1ccc(C(CNC(=O)c2ccc(NS(=O)(=O)c3ccc(F)c(C)c3)cc2)N(C)C)cc1 (stereo unspecified) | 14.7 µM (active)
CC1(C)CC(=O)CC2(C1)NCC(c1ccccc1Cl)c1c2[nH]c2ccccc12 (stereo unspecified) | 10.4 µM (active)
O=C(Nc1ccc(Br)cc1)c1cc(S(=O)(=O)Nc2ccccn2)ccc1Cl | inactive
CCOc1ccc(C(=O)NC(=S)Nc2ccc(N3CCOCC3)c(Cl)c2)cc1[N+](=O)[O-] | inactive
CC1CC(C)CN(CCCNC(=O)Cn2ncc3c([nH]c4ccccc43)c2=O)C1 (stereo unspecified) | inactive
O=C(NCc1ccccc1)C1=C[C@H](C2CC2)C[C@H](OCc2ccc(CO)cc2)O1 | inactive
Cn1nnnc1SCC(=O)Nc1nc2ccccc2s1 | inactive
COc1ccc(-c2noc(CNC(=O)C(C)Oc3ccccc3)n2)cc1 (stereo unspecified) | inactive
COc1ccccc1-c1cnn2c(N3CCOCC3)cc(C)nc12 | inactive
O=C(Nc1ccc(S(=O)(=O)N2CCCCC2)cc1)C1CC(=O)N(c2ccc(F)cc2)C1 (stereo unspecified) | 5.22 µM (active)
S=C(Nc1ccc(Cl)cc1Cl)N1CCCC1 | inactive
CN(C(=O)COC(=O)c1cc(-c2ccco2)nc2ccccc12)C1CCS(=O)(=O)C1 (stereo unspecified) | inactive
Cc1ccc(-n2[nH]c(C)c(/C=N/N3C(=O)c4cccc5cccc(c45)C3=O)c2=O)cc1 | inactive
Cc1cc(C)n(-c2cc(Oc3ccccc3)ncn2)n1 | inactive
CC(=O)NCCC(=O)Nc1cc(S(=O)(=O)N2CCOCC2)ccc1N1CCOCC1 | inactive
CCCCCc1c(C)nc(N2CCN(Cc3ccc4c(c3)OCO4)CC2)[nH]c1=O | inactive
COc1cc2c(cc1OC)CN(C(=O)c1ccc(S(=O)(=O)N3CCCCCC3)cc1)CC2 | 6.57 µM (active)
COc1ccc(C(=O)NCCn2nc(C)cc2C)cc1OC1CCN(C(C)=O)CC1 | inactive
CC1=C(C(=O)NC2CC(C)(C)Cc3c2cnn3-c2ccc(C)cc2)OCCO1 (stereo unspecified) | inactive
c1ccc(Cc2cc[n+](Cc3ccccc3)cc2)cc1 | 1.17 µM (active)

SMILES | Potency
COc1ccc(-c2cc(C(=O)N(C)CC(=O)Nc3ccccc3Cl)c3ccccc3n2)cc1OC | 13.1 µM (active)
CC(C)C(=O)Nc1c2c(nn1-c1ccccc1)CSC2 | inactive
Cc1ccc(NC(=O)C(CC(=O)O)C2CCCO2)c(C)c1 (stereo unspecified) | inactive
Cc1ccc(NC(=O)COC(=O)CN2CCCCCC2=O)c(C)c1 | inactive
CC1CCCCC1NC(=O)NC(=O)COC(=O)C1=NN(c2ccccc2)C(=O)CC1 (stereo unspecified) | inactive
O=C1CCCN1C(=O)COc1ccc([N+](=O)[O-])cc1 | inactive
C=C(C)COc1ccc(-c2n[nH]c(C)c2-c2ccccc2)c(O)c1 | 1.85 µM (active)
C/C(=N\NC(=O)Cc1ccc(Br)cc1)c1cccnc1 | inactive
CC(=O)N1CCN(C(=O)C2(NC(=O)Nc3ccc(C)cc3)CCCCC2)CC1 | inactive
CCCCn1c(N)c(N(CCC(C)C)C(=O)COC(=O)c2cccnc2OCC)c(=O)[nH]c1=O | inactive
Cc1cc(S(=O)(=O)NCc2ccccn2)c(Cl)cc1Cl | inactive
CC(=O)Nc1c2c(nn1-c1cccc(C)c1)CSC2 | inactive
Cc1ccc(NC(=O)CN(C)C(=O)COC(=O)C(C)(C)Oc2ccc(Cl)cc2)cc1 | inactive
COc1cccc(CNC(=O)CCC2CCCN(C(=O)c3cc(C)[nH]n3)C2)c1 (stereo unspecified) | inactive
CCN(CC(=O)Nc1ccc(NC(C)=O)cc1)C(=O)CSC(=S)N1CCCC1 | inactive
COc1cccc(-c2ccc(SCC(=O)N3CCN(c4ccccc4)CC3)nn2)c1 | inactive
CCOc1ccc(N(C)S(=O)(=O)c2cnc[nH]2)cc1 | inactive
COc1ccc(CCn2nnnc2C(c2ccccc2)N2CCN(C)CC2)cc1OC (stereo unspecified) | inactive
Cc1cccc(C(C)C)c1NC(=O)COC(=O)C1CC(=O)N(Cc2ccccc2)C1 (stereo unspecified) | inactive
CN(C(=O)CC1C(=O)NCCN1Cc1ccc2ccccc2c1)C1CCOCC1 (stereo unspecified) | inactive
COC(=O)c1ccc(NS(=O)(=O)c2cc3c4c(c2)C(C)C(=O)N4CCC3)cc1 (stereo unspecified) | inactive
CCN(C(=O)CSc1nnnn1-c1ccccc1OC)C1CCS(=O)(=O)C1 (stereo unspecified) | inactive
Cc1ccc(S(=O)(=O)N2CCN(C(=O)CSc3cc(C)ccc3C)CC2)c(C)c1 | inactive
COc1cccc(CN(C)CC(=O)NCc2ccccc2Cl)c1OC | inactive
Cc1ccc(NC(=O)C2CC(=O)N(c3ccc4c(c3)OCCO4)C2)cc1S(=O)(=O)N1CCCCCC1 (stereo unspecified) | 11.7 µM (active)
CSc1nnc2ccc(-c3ccc(C)cc3)nn12 | inactive

SMILES | Potency
COc1ccc(C(=O)NCc2nnc(SCC(=O)NC3=NCCS3)n2C)cc1 | inactive
COc1ccc(C(=O)Nc2nncs2)c(OC)c1 | inactive
CCN1CCN(CCNC(=O)c2ccc(/C=C3/Sc4ccccc4N(Cc4cccc(C)c4)C3=O)cc2)CC1 | 11.7 µM (active)
CC1CC(C)CN(C(=O)CCNC(=O)Cn2cnc3ccccc3c2=O)C1 (stereo unspecified) | inactive
CN1CCN(CCCNC(=O)c2ccc(/C=C3\Oc4ccccc4N(Cc4ccc(Cl)cc4)C3=O)cc2)CC1 | 1.65 µM (active)
O=C(c1ccccc1F)N1CCN(S(=O)(=O)c2ccc(Br)cc2)CC1 | inactive
COc1cc(/C=N/N2CCN(c3ccccc3)CC2)ccc1OC(C)=O | inactive
O=C1N=C(N2CCOCC2)S/C1=C\C=C/c1ccccc1 | inactive
CCOC(=O)c1sc(N)c(C#N)c1COC(=O)C1=COCCO1 | inactive
CCCN1CCN(C(=O)CCCNC(=O)c2ccc(Cl)cc2)CC1 | inactive
CCCNC(=O)Nc1ccccc1C(=O)Nc1ccc(OC)cc1 | inactive
Cc1cccc(N2C(=O)c3ccc(C(=O)Nc4cccc(C(=O)O)c4)cc3C2=O)c1 | inactive
CC(C)(C)c1csc(NC2=NS(=O)(=O)c3ccccc32)n1 | inactive
COC(=O)Cc1ccc(Oc2ncc(C(F)(F)F)cc2Cl)cc1 | inactive
COc1ccccc1N(C)S(=O)(=O)c1ccc(C(=O)NC2CCCCCC2)cc1 | inactive
Cc1cccc(C(=O)N2CCCC(Nc3ccc(C(C)C)cc3)C2)n1 (stereo unspecified) | inactive
COCCCn1c(SCC(=O)Nc2ccccc2)nnc1-c1ccncc1 | inactive
CCC(C)N1CC(=O)N2Cc3[nH]c4ccccc4c3C[C@H]2C1=O (stereo partly specified) | inactive
O=C(NCc1nnc(SCC(=O)N2CCCCCC2)o1)c1ccc(F)cc1 | inactive
CC(=O)N1CCN(C(=O)c2cc(-c3ccc(C)o3)nc3ccccc23)CC1 | inactive
CCOC(=O)N1CCN(C(=O)CSc2nc(=O)n3cccc(C)c3n2)CC1 | inactive
Cc1cc2oc(=O)cc(CN3CCN(Cc4ccccc4)CC3)c2cc1C | inactive
CC(C)C1N=C2c3ccccc3N=C(SCC(=O)c3ccc(O)c(O)c3)N2C1=O (stereo unspecified) | 11.7 µM (active)
